Several values for one entry are separate records, joined by “and”; a condition that tells them apart may be missing. Equal entries are not always repeated. Results filed as inconclusive are left out. Activity calls are given as the source filed them. Unless noted, the call rests on the fitted dose curve; in most records, active means well fitted curve in the direction sought with a large enough effect in the repeat runs; inconclusive means weak or mixed curves; inactive means flat fitted curve, though single readings scatter.
Legend:
[1] = qHTS assay to test for compound auto fluorescence at 535 nm (green) in HEK293 cells (AID 720680)
[2] = qHTS assay to test for compound auto fluorescence at 460 nm (blue) in HEK293 cell free culture (AID 720681)
In short: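 Test compounds were pinned into cell-free culture medium (DMEM with 10% FBS) and fluorescence was read directly at Ex/Em 405/460 nm. Signals were expressed as fluorescence equivalents of triamterene, with DMSO vehicle as control.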

[3] = qHTS assay to test for compound auto fluorescence at 535 nm (green) in HEK293 cell free culture (AID 720682)
In short: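 Using fluorescein as calibrant, autofluorescence was quantified at 485/535 nm in cell-free DMEM containing 10% FBS after pintool addition of compound or vehicle.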

[4] = qHTS assay to test for compound auto fluorescence at 590 nm (red) in HEK293 cell free culture (AID 720683)
In short: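 Tox21 10K library compounds were pinned into cell-free DMEM with 10% FBS and fluorescence was read at excitation 540 nm. Activity is expressed as Rose Bengal sodium equivalency.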

[5] = qHTS assay to test for compound auto fluorescence at 460 nm (blue) in HepG2 cell free culture (AID 720685)
In short: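 Compound (23 nL) or DMSO pinned into cell-free MEM with 10% FBS; blue fluorescence read at 405/460 nm excitation/emission, expressed as auto-fluorescence equivalency to triamterene.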

[6] = qHTS assay to test for compound auto fluorescence at 535 nm (green) in HepG2 cell free culture (AID 720686)
[7] = target: Glucocorticoid receptor (Homo sapiens) (UniProt P04150); assay: qHTS assay to identify small molecule agonists of the glucocorticoid receptor (GR) signaling pathway (AID 720691; active means well fitted activation curve with a large enough effect in the signal ratio in the repeat runs, not every such curve was filed as active; the % refers to the signal ratio); conditions: GR-bla HeLa, beta-lactamase reporter ratio, 18 h; activation: at 62.4 µM (top of the series)
In short: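 GR-bla HeLa cells (beta-lactamase reporter under glucocorticoid response element) were plated 4 h at 37 C/5% CO2, given compounds in DMSO, and incubated 18 h at 37 C. LiveBLAzer B/G FRET substrate was added for 2 h at room temperature, then fluorescence intensity read.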

[8] = qHTS assay to test for compound auto fluorescence at 460 nm (blue) in HepG2 cells (AID 720687)
In short: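 Cells (2,000/well in MEM with 10% FBS) attached overnight at 37 C, then were exposed to compound or DMSO for 1 hr at 37 C, 5% CO2. Fluorescence read at Ex/Em 405/460 nm, expressed as triamterene-equivalent signal.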

[9] = target: Glucocorticoid receptor (Homo sapiens) (UniProt P04150); assay: qHTS assay to identify small molecule antagonists of the glucocorticoid receptor (GR) signaling pathway (AID 720692; active means well fitted inhibition curve with a large enough effect in the signal ratio in the repeat runs, not every such curve was filed as active; the % refers to the signal ratio; further: potency means the concentration at half of the fitted maximal effect)
In short: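 GR-bla HeLa cells (beta-lactamase reporter under glucocorticoid response element) were pre-plated 4 h at 37 C, treated with compounds plus 5 nM dexamethasone (final) for 18 h, then read by LiveBLAzer B/G FRET fluorescence after 2 h.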
On the % scale 0 is the no-effect control and ±100 the full control effect.

Glucocorticoid receptor (Homo sapiens), sequence (P04150 whole entry, looked up): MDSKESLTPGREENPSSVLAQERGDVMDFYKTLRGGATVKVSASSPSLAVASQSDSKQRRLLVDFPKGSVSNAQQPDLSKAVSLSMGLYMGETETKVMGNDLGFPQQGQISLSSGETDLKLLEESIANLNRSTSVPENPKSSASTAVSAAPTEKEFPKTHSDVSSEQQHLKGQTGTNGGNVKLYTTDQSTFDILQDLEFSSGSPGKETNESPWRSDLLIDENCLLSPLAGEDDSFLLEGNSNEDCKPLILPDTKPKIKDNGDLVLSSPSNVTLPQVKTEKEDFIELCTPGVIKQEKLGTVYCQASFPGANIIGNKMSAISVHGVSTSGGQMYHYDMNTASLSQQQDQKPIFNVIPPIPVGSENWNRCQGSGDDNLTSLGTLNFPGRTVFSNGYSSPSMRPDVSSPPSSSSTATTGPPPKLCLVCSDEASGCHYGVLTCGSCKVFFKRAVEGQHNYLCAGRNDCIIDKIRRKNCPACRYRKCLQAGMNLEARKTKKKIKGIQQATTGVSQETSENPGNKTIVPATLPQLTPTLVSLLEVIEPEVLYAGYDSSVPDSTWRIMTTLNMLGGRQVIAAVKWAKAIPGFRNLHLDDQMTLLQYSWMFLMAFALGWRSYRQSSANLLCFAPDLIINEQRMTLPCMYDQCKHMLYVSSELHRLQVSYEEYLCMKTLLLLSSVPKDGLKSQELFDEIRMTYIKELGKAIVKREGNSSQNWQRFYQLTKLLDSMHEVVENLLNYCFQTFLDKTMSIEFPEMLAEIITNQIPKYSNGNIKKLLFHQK

CCCCCCCC/C=C/CCCOC(C)=O
inactive: Potency [1] | Potency [2] | Potency [3] | Potency [4] | Potency [5] | Potency [6] | Potency [7]

SCCCCCCCCS
inactive: Potency [1] | Potency [2] | Potency [3] | Potency [4] | Potency [5] | Potency [6] | Potency [8]

CC(C)(c1cc(Br)c(O)c(Br)c1)c1cc(Br)c(O)c(Br)c1
inactive: Potency [1] | Potency [2] | Potency [3] | Potency [4] | Potency [5] | Potency [6] | Potency [8]

CC(C)OC(=O)c1cc(C(=O)OC(C)C)cc([N+](=O)[O-])c1
inactive: Potency [1] | Potency [2] | Potency [3] | Potency [4] | Potency [5] | Potency [6] | Potency [8] | Potency [7]

CCN(CC)CCOC(=O)C1(C2CCCCC2)CCCCC1
inactive: Potency [1] | Potency [2] | Potency [3] | Potency [4] | Potency [6] | Potency [8] | Potency [7] | Potency [9]

C1CC(COCC2CO2)CCC1COCC1CO1 (stereo not drawn)
inactive: Potency [1] | Potency [2] | Potency [3] | Potency [4] | Potency [5] | Potency [6] | Potency [7]

O=C1NC2CCCCN2C12CCN(CCCN1c3ccccc3CCc3ccc(Cl)cc31)CC2 (stereo not drawn)
active: Potency [9] 23.9 µM
inactive: Potency [1] | Potency [2] | Potency [3] | Potency [4] | Potency [6] | Potency [8] | Potency [7]

O=Nc1ccc(NO)cc1
inactive: Potency [1] | Potency [2] | Potency [3] | Potency [4] | Potency [6] | Potency [8] | Potency [7]

CCCCOC(=O)C(C)CC (stereo not drawn)
inactive: Potency [1] | Potency [2] | Potency [3] | Potency [4] | Potency [5] | Potency [6] | Potency [8] | Potency [7]

CCCCCCCCCCCCCCCC
inactive: Potency [1] | Potency [2] | Potency [3] | Potency [4] | Potency [5] | Potency [6] | Potency [8] | Potency [7] | Potency [9]

CCCCCCOc1cc(C)c(O)c(C)c1C
inactive: Potency [1] | Potency [2] | Potency [3] | Potency [4] | Potency [6] | Potency [8]

CCC(C)(C)c1cc(O)c(C(C)(C)CC)cc1O
inactive: Potency [1] | Potency [2] | Potency [3] | Potency [4] | Potency [5] | Potency [6] | Potency [8] | Potency [7]

C[Si](C)(C)Cl
inactive: Potency [1] | Potency [2] | Potency [3] | Potency [4] | Potency [5] | Potency [6] | Potency [7] | Potency [9]

CCOC(=O)C1=C(C)NC(C)=C(C(=O)OCC)C1c1ccccc1/C=C/C(=O)OC(C)(C)C
inactive: Potency [1] | Potency [2] | Potency [3] | Potency [4] | Potency [5] | Potency [6] | Potency [8]

CCCCNc1c(C(=O)OCC)c(C)nc2c1cnn2CC
inactive: Potency [1] | Potency [2] | Potency [3] | Potency [4] | Potency [5] | Potency [6] | Potency [8] | Potency [7] | Potency [9]

CCCCOc1ccc(C(=O)CCN2CCCCC2)cc1
inactive: fluorescence, % of fluorescein [1] 0.0036% [at 18.6 µM] | fluorescence, % of fluorescent control [2] 0.0618% [at 18.6 µM] | activity change [3] -0.0432% [at 18.6 µM, active compounds read high] | fluorescence, % of fluorescent control [4] -0.0248% [at 18.6 µM] | fluorescence, % of fluorescein control [6] 0.0663% [at 18.6 µM] | fluorescence, % of fluorescent control [8] -0.165% [at 18.6 µM] | Potency [7]

CCN(CC)CCSC(=O)C(c1ccccc1)c1ccccc1
inactive: Potency [1] | Potency [2] | Potency [3] | Potency [4] | Potency [5] | Potency [6] | Potency [8] | Potency [7]
active: Potency [9] 19 µM and 10.7 µM

Cc1occc1SSc1ccoc1C
inactive: Potency [1] | Potency [2] | Potency [3] | Potency [4] | Potency [5] | Potency [6] | Potency [8] | Potency [7]

CC(CN(C)C)CN1c2ccccc2CCc2ccccc21 (stereo not drawn)
inactive: fluorescence, % of fluorescein [1] 0.0583% [at 18.6 µM] | fluorescence, % of fluorescent control [2] 0.133% [at 18.6 µM] | activity change [3] -0.0046% [at 18.6 µM, active compounds read high] | fluorescence, % of fluorescent control [4] 0.264% [at 18.6 µM] | fluorescence, % of fluorescein control [6] -0.0071% [at 18.6 µM] | fluorescence, % of fluorescent control [8] -0.0977% [at 18.6 µM]

COC(=O)CC(C)CCC=C(C)C (stereo not drawn)
inactive: Potency [1] | Potency [2] | Potency [3] | Potency [4] | Potency [5] | Potency [6] | Potency [8] | Potency [7] | Potency [9]

COC(=O)[C@]1(C)CCC[C@@]2(C)[C@H]1CC=C1C=C(C(C)C)CC[C@@H]12
inactive: Potency [1] | Potency [2] | Potency [3] | Potency [4] | Potency [5] | Potency [6] | Potency [8] | Potency [7] | Potency [9]

O=C(O)Cc1ccc(OCCNC[C@H](O)c2ccccc2)cc1
inactive: Potency [1] | Potency [2] | Potency [3] | Potency [4] | Potency [5] | Potency [6] | Potency [8] | Potency [7] | Potency [9]

Cc1oc(-c2ccccc2)nc1CCOc1ccc(C[C@H](Nc2ccccc2C(=O)c2ccccc2)C(=O)O)cc1
inactive: Potency [1] | Potency [2] | Potency [3] | Potency [4] | Potency [5] | Potency [6] | Potency [8]

CN(C)CCCN1c2ccccc2Sc2ccc(C(F)(F)F)cc21
inactive: Potency [1] | Potency [2] | Potency [3] | Potency [4] | Potency [6] | Potency [8] | Potency [7]

C[C@@]12C(=O)OC(=O)[C@]1(C)C1CCC2O1
inactive: fluorescence, % of fluorescein [1] 0.0141% [at 18.6 µM] | fluorescence, % of fluorescent control [2] -0.101% [at 18.6 µM] | activity change [3] -0.057% [at 18.6 µM, active compounds read high] | fluorescence, % of fluorescent control [4] 0.092% [at 18.6 µM] | fluorescence, % of fluorescein control [6] -0.0053% [at 18.6 µM] | fluorescence, % of fluorescent control [8] -0.0452% [at 18.6 µM]

CC(C)N=C(N)/N=C(\N)Nc1ccc(Cl)cc1
inactive: fluorescence, % of fluorescein [1] -0.0268% [at 18.6 µM] | fluorescence, % of fluorescent control [2] -0.0312% [at 18.6 µM] | activity change [3] -0.0305% [at 18.6 µM, active compounds read high] | fluorescence, % of fluorescent control [4] -0.0425% [at 18.6 µM] | fluorescence, % of fluorescent control [5] -0.111% [at 18.6 µM] | fluorescence, % of fluorescein control [6] 0.0037% [at 18.6 µM] | fluorescence, % of fluorescent control [8] 0.176% [at 18.6 µM] | Potency [7] | Potency [9]

CN1[C@@H]2CC[C@H]1CC(OC(=O)C(CO)c1ccccc1)C2 (stereo partly drawn)
inactive: Potency [1] | Potency [2] | Potency [3] | Potency [4] | Potency [5] | Potency [6] | Potency [8] | Potency [7] | Potency [9]

CCN=C1C=CC(=C(c2ccc(N(CC)CC)cc2)c2ccc(N(CC)CC)cc2)c2ccccc21
inactive: Potency [1] | Potency [2] | Potency [3] | Potency [4] | Potency [6] | Potency [8]

CC1CCCNC1 (stereo not drawn)
inactive: Potency [1] | Potency [2] | Potency [3] | Potency [4] | Potency [5] | Potency [6] | Potency [8] | Potency [7] | Potency [9]

c1cc(OCC2CO2)cc(OCC2CO2)c1 (stereo not drawn)
inactive: Potency [1] | Potency [2] | Potency [3] | Potency [4] | Potency [5] | Potency [6] | Potency [7]

COC(=O)NCCC[Si](OC)(OC)OC
inactive: Potency [1] | Potency [2] | Potency [3] | Potency [4] | Potency [5] | Potency [6] | Potency [8]
